Compound activity: PubChem, several laboratories
Hits are enriched below; roughly 5% of the tested compounds scored in any of these assays.
CHT allo act: CHT positive allosteric modulators, primary screen, cell-based, membrane potential dye, choline EC20; High affinity choline transporter 1 (Homo sapiens), Q9GZV3; B-score at 10 µM; AID 488977, 2010; 0.49% of 310,000 active; CHT-expressing cells; hits give high values; LV-AA mutant CHT in HEK293 cells;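 active = initial fluorescence not abnormally high and integrated response B-score, plate-corrected, over 3 SD above library mean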
CHT inh: inhibitors of human choline transporter CHT | CHT-expressing cells, membrane potential dye, choline response; hits give low values | B-score at 10 µM | 0.86% of 310,000 active | AID 488975, 2010;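 active = B-score over 3 SD under the library average, and starting fluorescence ratio not unusually high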;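 note: choline stimulus applied at its EC90 after an EC20 pre-addition; B-score computed on integrated fluorescence ratio after choline addition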
PREPL inhibitor: PREPL enzyme inhibitors, primary screen, biochemical, fluorescence polarization; recombinant PREPL, fluorescence polarization activity-based probe; 0.68% of 320,000 active; inhibition, % at 5.96 µM; in the data active = inhibition above about 43%;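 note: 0% = enzyme with DMSO and 100% = wells lacking enzyme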
ALR H2O2 inh: inhibitors of human ALR sulfhydryl oxidase, primary screen, biochemical, H2O2 detection, HRP-luminol luminescence, single point; FAD-linked sulfhydryl oxidase ALR (Homo sapiens), P55789; purified ALR, DTT oxidation; inhibition, % (no concentration beside the values); 3.8% of 290,000 active; AID 485317, 2010;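 active = mean replicate inhibition above about 79%, with every replicate also reaching it, limit read from the data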
Target sequence (P55789 whole entry, looked up): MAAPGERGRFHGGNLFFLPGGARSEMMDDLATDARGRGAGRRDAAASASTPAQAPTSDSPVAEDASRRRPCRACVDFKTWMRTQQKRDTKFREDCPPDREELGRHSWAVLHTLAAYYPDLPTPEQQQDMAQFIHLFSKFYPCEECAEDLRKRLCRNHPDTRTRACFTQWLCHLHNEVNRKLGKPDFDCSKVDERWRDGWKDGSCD
AI-2 QS modul: Vibrio harveyi AI-2 quorum sensing modulators, primary screen, JMH597 strain, luminescence/OD600 ratio | Vibrio harveyi JMH597 AI-2 luminescence/OD600 ratio, 9 h; hits give low values; strain lacks LuxN and CqsS sensors; 0 = neutral-control median | activity change, % at 7.5 µM | 0.4% of 300,000 active; in the data active = activity change below about -75%, passing the limit was not always enough;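 note: luminescence divided by OD600 gain over 9 h not by final OD600 alone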
Starred values were filed as active, the others as inactive; i = inactive; . = no result given.

SMILES	CHT allo act	CHT inh	PREPL inhibitor	ALR H2O2 inh	AI-2 QS modul
O=C(NNc1nc2cc3c(cc2s1)OCO3)c1cccc(F)c1	i	i	11.6	2.7	-88.3*
Cc1ccc(C)c(NC(=O)C2CCCN(S(=O)(=O)c3c(C)nn(C)c3C)C2)c1 (stereo not given)	i	i	-2.1	-1.3	.
Cc1ccc(Oc2nnc(-c3ccccc3)c3ccccc23)cc1	i	i	10.4	-4.1	3.8
CC(=O)Nc1cccc2c1C(=O)N(c1ccc(OC(C)=O)cc1)C2=O	i	i	-3.6	0.0	-3.3
COc1ccccc1C(=O)NCCC(=O)N1CCN(c2cccc(C(F)(F)F)c2)CC1	i	i	20.4	-0.2	-11.5
Clc1ccc(CSc2nnc(-c3ccncc3)o2)cc1	i	i	2.2	-5.3	-70.3
COc1cccc(-c2nc(CS(=O)(=O)CC(=O)N3CCN(C4CCCCC4)CC3)c(C)o2)c1	i	i	7.9	98.7*	16.5
COC(=O)C1CCN(C(=O)CN2C(=O)NC(CCc3ccccc3)C2=O)CC1 (stereo not given)	i	i	8.4	99.2*	14.9
Cc1csc2nc(COC(=O)c3ccc(Cl)c([N+](=O)[O-])c3)cc(=O)n12	.	.	3.6	-0.7	.
Cc1ccccc1CN1CCN(C(=O)c2ccco2)CC1	i	i	6.4	-5.1	10.6
COc1ccc(/C=C/C(=O)c2ccc3c(c2)OCCO3)cc1[N+](=O)[O-]	i	i	0.4	36.1	18.3
CCCc1cc(=O)[nH]c(Nc2ccc(O)cc2)n1	i	i	2.4	99.0*	-2.9
COc1cc(/C=C2\C(=N)N3N=CSC3=NC2=O)ccc1OS(=O)(=O)c1ccccc1	i	i	.	98.0*	19.5
CCOC(=O)c1sc(NC(=O)CCSC)nc1C	i	i	-6.4	42.1	35.7
N#CCCN(C(=O)COC(=O)c1ccc(S(=O)(=O)N2CCCC2)cc1)c1cccc(Cl)c1	.	.	10.8	-2.7	.
COc1ccc([N+](=O)[O-])cc1NC(=O)CSCc1ccc(Br)cc1	i	i	16.6	-2.8	30.4
COc1ccc(S(=O)(=O)NCCc2nnc3ccc(SCc4cccnc4)nn23)cc1	i	i	7.9	-3.2	64.1
Cc1ccc2c(c1)N(S(=O)(=O)c1ccc(CN3C(=O)c4cccnc4C3=O)cc1)CCO2	i	i	-0.8	-6.0	22.9
CCOC(=O)c1ccc(NC(=O)CSc2nc(=O)n(CCN3CCOCC3)c3c2CCC3)cc1	i	i	20.1	.	10.5
COc1ccccc1OCC(=O)N1CCCC(Nc2cccc(F)c2)C1 (stereo not given)	i	i	-10.5	-2.8	14.4
Cc1ccc2nc3ccc(N4CCCCCCC4)nn3c(=O)c2c1	i	i	15.1	-2.5	4.4
Cc1ccc(OCC(=O)NNc2c3ccccc3nc3ccccc23)cc1	i	i	32.7	95.6*	0.2
N#Cc1c(NC(=O)CSc2n[nH]c(N)n2)oc(-c2ccccc2)c1-c1ccccc1	i	i	-5.5	79.2*	5.3
O=C(O)CCC(=O)NCCn1c(-c2ccccc2)csc1=Nc1ccccc1	i	i	0.0	92.2*	25.2
COc1ccc(S(=O)(=O)Nc2ccc(F)c(F)c2)cc1Cl	i	-6.44*	8.0	-8.6	18.3
SMILES	CHT allo act	CHT inh	PREPL inhibitor	ALR H2O2 inh	AI-2 QS modul
Cc1sc(NC(=O)c2ccccc2F)c(CN2CCCCC2)c1C	i	i	8.7	95.2*	24.6
S=c1nccc(-c2cccs2)[nH]1	i	i	1.4	99.1*	.
COc1cc(/C=C2/SC(=S)N(C)C2=O)ccc1OC(=O)c1ccco1	i	i	9.4	2.5	12.0
O=C(O)c1ccccc1C(=O)Nc1cc(-c2ccccc2)[nH]n1	i	i	5.5	40.0	28.5
COc1ccc(CNC(=O)Nc2ccc(C)cc2C)cc1	i	i	-2.9	-13.3	14.6
O=C(C1=C(O)C(=O)N(c2nccs2)C1c1ccccc1)c1cc2ccccc2o1 (stereo not given)	i	i	-12.0	95.6*	4.0
CCOC(=O)c1sc(NC(=O)CSC(=S)N2CCN(C)CC2)nc1C	i	i	1.6	98.8*	13.2
COC(=O)Cc1[nH]nc2c1C(c1ccc(O)c(OC)c1)C(C#N)=C(N)O2 (stereo not given)	i	i	1.9	98.7*	10.6
CC(C)c1[nH]nc2c1C(c1ccc(OC(=O)c3ccco3)cc1)C(C#N)=C(N)O2 (stereo not given)	i	i	60.1*	15.3	5.2
CCC/C=C(\CCC)C(NC(=O)c1ccc(C(F)(F)F)cc1)c1ccccc1 (stereo not given)	i	i	-11.2	-4.8	16.3
Cc1ccccc1OCC(=O)Nc1ccc(S(=O)(=O)Nc2ccccn2)cc1	i	i	11.8	98.5*	-25.4
Cc1nc(N2CCN(c3ccccc3)CC2)[nH]c(=O)c1C	i	i	2.4	96.8*	23.8
COc1ccc([C@H]2CC(=O)C=C(C#CC(C)(C)C)C2)cc1	.	.	6.2	2.0	.
O=C(Nc1ccon1)Nc1ccccc1C(F)(F)F	i	i	1.6	-5.6	19.8
COc1cc(/C=C2\NC(=S)N(C)C2=O)ccc1O	i	i	-17.2	98.9*	-5.2
CN(C)c1ccc(NS(=O)(=O)c2cc3c4c(c2)CC(=O)N4CCC3)cc1	i	i	20.8	99.3*	20.7
Cc1cccc(C)c1NS(=O)(=O)c1cc2c3c(c1)CC(=O)N3CCC2	i	i	-6.7	13.2	-5.5
Cc1ccc(/C=N\Nc2nc3ccc(Cl)cc3[nH]2)o1	i	i	29.9	95.4*	13.0
O=C(COc1ccc(Cl)cc1Cl)NCc1ccco1	i	i	4.0	20.1	-3.1
COc1ccccc1OCC(=O)NC1CCSc2ccccc21 (stereo not given)	.	.	7.7	-3.1	.
CCN(c1ccc(NC(=O)CCNC(=O)c2ccco2)cc1)C(C)C	i	i	1.7	98.8*	13.0
COc1ccc(C2=NN(c3nc(-c4ccc(CNC(C)=O)cc4)cs3)C(c3ccco3)C2)cc1 (stereo not given)	i	i	-13.1	99.0*	30.6
COc1ccc(C2=NN(CC(=O)NCc3ccco3)C(=O)CC2)cc1	i	i	11.8	7.4	18.2
O=S(=O)(Nc1ccc2c(c1)OCO2)c1ccc(F)c(F)c1	.	.	-1.9	88.4*	.
N#Cc1nc(-c2cccs2)oc1NCc1ccccc1	i	i	-2.5	60.1	-91.1*
Cc1ccc(NC(=O)CN(C)C(=O)c2cccc(S(=O)(=O)N3CCc4ccccc43)c2)cc1	.	.	14.1	-0.5	.
CC(=O)c1cccc(NC(=O)NCc2ccc3c(c2)OCO3)c1	i	i	3.8	-7.7	-22.6
